This is part of a sample that, as a whole, favours compounds with a hit. Of some 83,000 tested, about 20% had one in any assay.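 96-well plates, one dose, 48 hours. Percent growth reported; active if below 10.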 Values without a mark were called inactive. Activity calls are given as the source filed them.
How the values were obtained:
Assay in all cases: NCI-60 one-dose screen, 48 h (100 = growth as untreated, 0 = no growth, -100 = all killed)
Conditions in all cases: 10 µM unless noted
[1] = tested on: NCI-H23 lung
[2] = tested on: NCI-H226 lung
[3] = tested on: NCI-H322M lung
[4] = tested on: HOP-62 NSCLC
[5] = tested on: NCI-H460 lung
[6] = tested on: HOP-92 NSCLC
[7] = tested on: NCI-H522 lung
[8] = tested on: A549/ATCC NSCLC
[9] = tested on: 786-0 renal
[10] = tested on: COLO 205 colon
[11] = tested on: DU-145 prostate
[12] = tested on: K-562 leukemia
[13] = tested on: MALME-3M melanoma
[14] = tested on: MDA-MB-231 breast
[15] = tested on: RXF 393 renal
[16] = tested on: SF-268 CNS
[17] = tested on: SF-295 CNS
[18] = tested on: SF-539 CNS
[19] = tested on: UACC-257 melanoma
[20] = tested on: M14 melanoma

SMILES	growth [1] [%]	growth [2] [%]	growth [3] [%]	growth [4] [%]	growth [5] [%]	growth [6] [%]	growth [7] [%]	growth [8] [%]	growth [9] [%]	growth [10]	growth [11] [%]	growth [12] [%]	growth [13] [%]	growth [14] [%]	growth [15]	growth [16] [%]	growth [17] [%]	growth [18]	growth [19] [%]	growth [20] [%]
Cc1ccc(-c2nc3c(N=Nc4ccc(S(N)(=O)=O)cc4)c(N)nn3c(N)c2C#N)cc1	43.9	65	66.1	42.6	27.9	19.6	28.7	63.1	64.5	14.5%	34.6	20.3	48.5	40.1	27.9%	34.5	49.2	30.7%	72.3	46.4
CN1CCN(CC(=O)N(C)c2ccc(N=C(c3ccccc3)c3c(O)[nH]c4ccc(C#N)cc34)cc2)CC1	35.5	43.2	37.7	39.7	21.2	63.8	45.3	19.6	32.4	0.511% (active)	32.8	11	35.5	42.5	3.21% (active)	32	18.2	-20.2% (active)	78.5	30.7
CC(=S)Nc1ccccc1	95.7	89.3	104	82.2	97.3	90.7	88.2	79.6	104	99.8%	103	101	89	95.5	107%	107	105	102%	82.7	96.6
Oc1ccccc1/C=N/c1ccccn1	220	107	132	112	112	76.9	92	104	158	85.7%	129	109	115	106	107%	110	121	100%	91.4	100
COc1ccc(Cl)cc1NC(=O)c1cc2c([nH]1)-c1nc(NC(=O)C(C)C)sc1CC2	83.5	79.5	92.8	75.3	106	90	63.7	91.1	105	102%	96.2	76.4	104	113	109%	94.9	101	26%	92.7	101
CN1CCN(Cn2nc(-c3cc(Cl)cc(Cl)c3Cl)n(/N=C/c3ccc(Cl)cc3)c2=S)CC1	92.5	104	67.6	95	106	43.7	91.1	94	89.1	118%	102	73.9	101	83.8	89.6%	117	102	108%	93.6	96
CC1(C)CC(=O)C2=C(C1)OC1=C(C(=O)CC(C)(C)C1)C2c1ccc(OCc2cn(-c3ccc(F)cc3F)nn2)cc1	102	88.9	105	116	100	107	77	84.3	120	101%	92.2	73.8	89.6	91.8	107%	84.9	95.5	99.8%	83.3	87.3
COc1ccc(/C=C2/C(=O)Nc3cc(Cl)c(-c4csc(N)n4)cc32)cc1	58	69.2	68.3	50.1	42.7	43.1	21.6	48.5	62.3	33.7%	67.5	13.6	75.1	27.3	59.7%	58.7	52.4	37.8%	82.7	29.9
